{
  "source": "PubChem BioAssay AID777",
  "about": "(Sanford-Burnham Center for Chemical Genomics, 2007)",
  "note": "The whole screen tested about 96,000 compounds, of which about 19,000 (20%) were called active.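 How the source made its calls: active means blocking of liver enzyme CYP2C9 beyond about 50% at 5 µM (limit read from the data); inactive means the rest.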 Only a sample is shown.",
  "data": [
    {"target": "Cytochrome P450 2C9 (Homo sapiens) (UniProt P11712)", "sequence (P11712 whole entry, looked up)": "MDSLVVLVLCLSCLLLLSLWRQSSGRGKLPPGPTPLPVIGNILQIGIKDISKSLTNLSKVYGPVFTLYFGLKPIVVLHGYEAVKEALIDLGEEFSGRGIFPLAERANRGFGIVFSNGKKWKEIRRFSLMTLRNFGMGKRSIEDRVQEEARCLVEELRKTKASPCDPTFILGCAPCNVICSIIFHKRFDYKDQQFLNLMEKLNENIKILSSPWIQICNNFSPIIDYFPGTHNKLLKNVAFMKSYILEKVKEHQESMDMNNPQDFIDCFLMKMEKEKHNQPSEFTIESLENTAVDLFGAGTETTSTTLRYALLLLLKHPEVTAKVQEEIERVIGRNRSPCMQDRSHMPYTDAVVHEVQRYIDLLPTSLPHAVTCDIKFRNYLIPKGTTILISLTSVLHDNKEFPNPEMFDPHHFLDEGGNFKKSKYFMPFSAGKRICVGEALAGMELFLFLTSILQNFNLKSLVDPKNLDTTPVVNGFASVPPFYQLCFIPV", "test": "blockers of cytochrome P450 2C9 activity – biochemical, luminescence, ADME assay, primary screen (AID 777)", "details": "CYP2C9 Supersomes, luciferin-H conversion, at 5 µM, hits give high values", "values": [
      {"smiles": "O=c1c2ccccc2nc(CSc2nnnn2-c2ccccc2)n1-c1ccccc1", "inhibition": "-6.4% (inactive)"},
      {"smiles": "Cn1c(=O)c2c(ncn2CC(COCc2ccccc2Cl)OCc2ccccc2Cl)n(C)c1=O", "note": "(stereo not drawn)", "inhibition": "21.3% (inactive)"},
      {"smiles": "O=C(Nc1nc2cc3c(cc2s1)OCCO3)c1cccc(S(=O)(=O)N2CCOCC2)c1", "inhibition": "50.9% (active)"},
      {"smiles": "CCSc1nnc(-c2cc3c(s2)-c2ccccc2CC3)o1", "inhibition": "-16.8% (inactive)"},
      {"smiles": "COc1cc(C(=O)N(Cc2ccc(N(C)C)cc2)C2CCS(=O)(=O)C2)cc(OC)c1OC", "note": "(stereo not drawn)", "inhibition": "5.2% (inactive)"},
      {"smiles": "CCC(CC)C(=O)Nc1cccc(C(=O)N2CCCC2)c1", "inhibition": "12.7% (inactive)"},
      {"smiles": "Fc1ccccc1COc1ccccc1CNCc1ccncc1", "inhibition": "65.9% (active)"},
      {"smiles": "O=C(OC1CCOC1=O)c1ccc(-c2nc3ccccc3s2)s1", "note": "(stereo not drawn)", "inhibition": "4.9% (inactive)"},
      {"smiles": "O=C(CC1Nc2ccccc2NC1=O)Nc1ccccc1", "note": "(stereo not drawn)", "inhibition": "6.5% (inactive)"},
      {"smiles": "Fc1ccccc1OCCSc1nc2ccccc2o1", "inhibition": "21.5% (inactive)"},
      {"smiles": "CC(=O)N(Cc1cccs1)C1CCOC(C)(C)C1", "note": "(stereo not drawn)", "inhibition": "9.1% (inactive)"},
      {"smiles": "Cc1oc(-c2ccccc2F)nc1CS(=O)(=O)CC(=O)NCCCN(C)C1CCCCC1", "inhibition": "-10.6% (inactive)"},
      {"smiles": "CCC(C)c1ccc(O)c(/C=N/O)c1", "note": "(stereo not drawn)", "inhibition": "13.7% (inactive)"},
      {"smiles": "O=C(CSc1nnc(-c2ccccn2)n1-c1ccccc1)Nc1ccc2c(c1)OCO2", "inhibition": "2.8% (inactive)"},
      {"smiles": "Cc1ccccc1CSc1nnc(-c2ccccn2)n1N", "inhibition": "-28.8% (inactive)"},
      {"smiles": "NC(=S)c1ccc(C(N)=S)o1", "inhibition": "23.3% (inactive)"},
      {"smiles": "Cc1noc(/C=C/N(C)C)c1S(=O)(=O)N1CCCC(C(=O)NCc2ccco2)C1", "note": "(stereo not drawn)", "inhibition": "48.9% (inactive)"},
      {"smiles": "COc1ccccc1N1CC(O)=C(c2nc3ccccc3s2)C1=N", "inhibition": "26.8% (inactive)"},
      {"smiles": "COc1ccc(C)cc1NC(=O)c1[nH]c(C)c(C(C)=O)c1C", "inhibition": "34% (inactive)"},
      {"smiles": "O=c1c2ccccc2nc2n1C(CSc1ccc(F)cc1)CN2", "note": "(stereo not drawn)", "inhibition": "1.1% (inactive)"},
      {"smiles": "CCCCOc1ccc(C(=O)NCc2ccco2)cc1", "inhibition": "15.5% (inactive)"},
      {"smiles": "CCCCOC(=O)c1ccc(N2C(=O)CC(N3CCN(C/C=C/c4ccccc4)CC3)C2=O)cc1", "note": "(stereo not drawn)", "inhibition": "60.1% (active)"},
      {"smiles": "O=C(c1cc2c(s1)CCC2)N1CCN(c2ccccc2)CC1", "inhibition": "54.4% (active)"},
      {"smiles": "CCOC(=O)c1c(NC(=S)Nc2ccccc2)sc2c1CCN(C)C2", "inhibition": "24.5% (inactive)"},
      {"smiles": "CC(Sc1nc2ccccc2c(=O)n1Cc1ccco1)C(=O)c1ccccc1", "note": "(stereo not drawn)", "inhibition": "88.2% (active)"},
      {"smiles": "Cc1ccc(C(=O)c2c(NC(=O)c3ccccc3)sc(C)c2C)cc1", "inhibition": "43% (inactive)"},
      {"smiles": "N/C(=N\\OC(=O)c1cc(-c2ccccc2)nc2ccccc12)c1ccncc1", "inhibition": "97.7% (active)"},
      {"smiles": "Cc1cccc(NC(=O)CSc2nnc(CCCCCNC(=O)OC(C)(C)C)o2)c1C", "inhibition": "67.6% (active)"},
      {"smiles": "COc1ccc(OC)c(Nc2nc(-c3ccc(O)c(O)c3)cs2)c1", "inhibition": "24.3% (inactive)"},
      {"smiles": "CCOC(=O)c1c(NC(=O)CCl)sc(C(=O)N(CC)CC)c1C", "inhibition": "49.6% (inactive)"},
      {"smiles": "O=C(CSc1nc(-c2ccco2)cc(C(F)(F)F)n1)NCc1cccs1", "inhibition": "7.6% (inactive)"},
      {"smiles": "NC(=O)c1ncc(C(F)(F)F)cc1Oc1ccc(F)cc1", "inhibition": "7.9% (inactive)"},
      {"smiles": "CCCSc1nc2c(c(=O)n(C)c(=O)n2C)n1Cc1ccc(C)cc1", "inhibition": "9.9% (inactive)"},
      {"smiles": "COC(=O)CN1C(C)=Nc2ccc(Br)cc2C1c1ccccc1", "note": "(stereo not drawn)", "inhibition": "-8.5% (inactive)"},
      {"smiles": "CCOC(=O)N1CCN(Cc2nc3c(c(=O)n(C)c(=O)n3C)n2Cc2ccccc2)CC1", "inhibition": "9.9% (inactive)"},
      {"smiles": "CN(C)c1ccc(NC(=O)c2ccncc2)c2ccccc12", "inhibition": "43.9% (inactive)"},
      {"smiles": "COc1cccc(C(=O)c2cc3ccc(O)cc3oc2=O)c1", "inhibition": "92.8% (active)"},
      {"smiles": "Cc1ccc(F)cc1NC(=O)c1ccc2c(c1)OCO2", "inhibition": "5.7% (inactive)"},
      {"smiles": "CC(=O)NNc1cc(=O)c2c(=O)n(C)c(=O)n(C)c2[nH]1", "inhibition": "6.5% (inactive)"},
      {"smiles": "O=C1CC(c2cccc(F)c2)C2=C(CCCC2=O)N1", "note": "(stereo not drawn)", "inhibition": "12.1% (inactive)"},
      {"smiles": "CCC(C(=O)N1CCOCC1)n1c(C(=O)OC)cc2occc21", "note": "(stereo not drawn)", "inhibition": "12.8% (inactive)"},
      {"smiles": "O=C1c2ccccc2S(=O)(=O)N1CC(O)Cn1c2ccccc2c2ccccc21", "note": "(stereo not drawn)", "inhibition": "94.4% (active)"},
      {"smiles": "O=C1NC(c2ccncc2)Nc2sc3c(c21)CCCC3", "note": "(stereo not drawn)", "inhibition": "49.1% (inactive)"},
      {"smiles": "Cn1c(C(=O)NCCCN2CCCCC2)cc2sccc21", "inhibition": "6.6% (inactive)"},
      {"smiles": "Cc1ccccc1OCc1nnc(SCC(=O)N2c3ccccc3Sc3ccc(Cl)cc32)o1", "inhibition": "57.3% (active)"},
      {"smiles": "Cc1cc(N/C=C\\C(=O)c2ccc(Cl)c(Cl)c2)no1", "inhibition": "7.8% (inactive)"},
      {"smiles": "CSc1nsc(SC)c1NC(=O)OC1CCCCC1", "inhibition": "21.9% (inactive)"},
      {"smiles": "COc1ccc(C2SCCN2S(=O)(=O)c2ccccc2)cc1OC", "note": "(stereo not drawn)", "inhibition": "-107% (inactive)"},
      {"smiles": "COC(=O)CN(c1nc(C)c(Cl)c(OC)n1)S(=O)(=O)c1ccc(C)cc1", "inhibition": "34.3% (inactive)"},
      {"smiles": "C=CCSC1=C(C#N)C(c2cc(Br)c(O)c(OC)c2)CC(=O)N1", "note": "(stereo not drawn)", "inhibition": "39.1% (inactive)"},
      {"smiles": "O=C(Cc1ccccc1)N/N=C/c1ccc(Cl)cc1Cl", "inhibition": "23.1% (inactive)"},
      {"smiles": "O=C(Nc1ccccc1)c1nnsc1S(=O)(=O)c1ccc(Cl)cc1", "inhibition": "74.9% (active)"},
      {"smiles": "Cc1nnc(N(Cc2ccco2)C(=O)c2ccno2)s1", "inhibition": "11.2% (inactive)"},
      {"smiles": "COc1ccc(-c2n[nH]c(C)c2-c2ccc(OC)c(OC)c2)c(O)c1", "inhibition": "98.8% (active)"},
      {"smiles": "CC/C(=N/Nc1ccccc1)c1cnnc(SC)n1", "inhibition": "59% (active)"},
      {"smiles": "Clc1ccc(CSc2nnc(/C=C/c3ccccc3)o2)c(Cl)c1", "inhibition": "49.9% (inactive)"},
      {"smiles": "CCOC(=O)c1nc(C)n(-c2ccc(Cl)cc2Cl)n1", "inhibition": "-0.6% (inactive)"},
      {"smiles": "O=C(CCCn1c(=O)oc2ccccc21)Nc1cccnc1", "inhibition": "-30.9% (inactive)"},
      {"smiles": "Clc1ccc(Cl)c(Oc2ccc(Oc3nc(Cl)ccc3Cl)cc2)n1", "inhibition": "-102% (inactive)"},
      {"smiles": "O=C1c2ccccc2C(O)N1Cc1ccccc1Cl", "note": "(stereo not drawn)", "inhibition": "-6.9% (inactive)"},
      {"smiles": "C=CCn1c(-c2ccc3[nH]c(C)c(C)c3c2)n[nH]c1=S", "inhibition": "31.1% (inactive)"},
      {"smiles": "CC1CN(c2nc(-c3ccccc3)nnc2-c2ccccc2)CC(C)O1", "note": "(stereo not drawn)", "inhibition": "14.1% (inactive)"},
      {"smiles": "O=C1CC2(CCCCC2)Oc2ccc(OCC(=O)N3CCOCC3)cc21", "inhibition": "2.2% (inactive)"}
    ]}
  ]
}
